Laboratory results reported in PubChem BioAssay.
Active and inactive are the calls of the source. Unless noted, how the calls were made is not given here.

Tests used:
[1] = liver-stage malaria parasite load reduction – cell-based, known kinase inhibitor set, luminescence, hepatoma host viability (AID 624392); conditions: Plasmodium liver stage in hepatoma cells, luciferase luminescence, concentration not given here; liver cell % of control: measured here: host liver cell viability; parasite % of control: stronger effect = lower value;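 further: infected cells incubated roughly two days before readout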
[2] = altered dexamethasone sensitivity, NF-kB reporter, cell-based, luciferase, IL-1B stimulus (AID 624486); conditions: IL-1B + dexamethasone, luminescence; percent of negative control (+Dex): actives lie on both sides, concentration not given here; z-score: measured here: IL-1B alone, no Dex;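 on percent of negative control (+Dex): 100% = mean signal of vehicle control wells on the plate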
[3] = target: Cellular tumor antigen p53 (Homo sapiens) (UniProt P04637); test: GFP-p53 level modulators in HPV16+ cells – imaging, known kinase inhibitor set, EGFP/DsRed ratio (AID 1053116); conditions: GFP-p53 stability, stronger effect = higher value; EGFP object count: measured here: GFP-p53 positive objects count;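 further: cells exposed to compounds for 24 h at 37 °C before reading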
[4] = inducers of IRF3 signaling, differentiated THP-1 – cell-based, PMA-stimulated THP-1, luminescence (AID 1053176); conditions: PMA-differentiated THP-1, IRF3 reporter luminescence; stronger effect = higher value
[5] = C. elegans survival during P. aeruginosa infection – whole organism (AID 651566);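 further: tested at 14 µM; sign flipped so higher z means a lower ratio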; conditions: C. elegans killed by P. aeruginosa, survival ratio
[6] = pro-inflammatory signaling induction in mouse macrophages – cell-based, murine, luminescence (AID 652131); conditions: murine macrophage pro-inflammatory reporter, stronger effect = higher value
[7] = MELAS cybrid and Rieske KO viability enhancers – cell-based, MELAS cybrids, Rieske KO mouse fibroblasts, CellTiter-Glo, primary screen (AID 1508586;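 active means mean z-score across replicates of 1.96 or higher in either the MELAS or the Rieske mutant cell line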;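 further: z relative to plate mean and SD of compound and empty wells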); conditions: low glucose
[8] = Wnt pathway potentiators raising nuclear beta-catenin – imaging, WNT3A-conditioned medium, mouse C2C12, NPC library, primary screen (AID 1117326; in the data active means nuclear beta-catenin stimulation mostly above about 4.2%, no sharp cut-off; inactive means mostly below about 10%); conditions: stronger effect = higher value
[9] = stimulators of insulin release from INS-1E, primary screen, cell-based, 5 mM glucose, NPC library (AID 1117329;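 active means compound raises insulin release from rat beta cells at 5 mM glucose, no numeric limit stated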); conditions: rat INS-1E insulin secretion, at 10 µM, stronger effect = higher value
[10] = growth inhibition of GSK3B-pretreated HCT116 cells – cell-based, CellTiter-Glo, 0.2 to 20 µM (AID 1117336;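 active means compounds lowering colon cancer cell viability after pretreatment blocking the GSK3B kinase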); conditions: HCT116 viability after GSK3B inhibitor, at 20 µM, stronger effect = higher value
[11] = inhibition of endothelial tube formation, primary screen, imaging, VEGF stimulated, CD31 staining, tube area, NPC library (AID 1117340;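 active means compound that reduces growth-factor-driven endothelial tube area in a mixed cell culture, no cutoff stated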); conditions: VEGF-stimulated ADSC/ECFC co-culture, at 10 µM, stronger effect = higher value
[12] = GLP1 release stimulators, primary, NCI-H716, NPC library (AID 1117341;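 active means compound raises GLP1 secretion from the human gut endocrine cells, with no numeric limit stated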); conditions: NCI-H716 cells, at 10 µM, stronger effect = higher value
[13] = HCT116 colon cancer cell growth inhibition, primary screen, CellTiter-Glo luminescence, NPC library (AID 1117342;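 active means compounds that lower survival of HCT116 colon cancer cells in the luminescence readout, no numeric limit stated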); conditions: at 20 µM (top of the series)
[14] = reduced SW480 viability measured with CellTiter-Glo, NPC library, primary (AID 1117343;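 active means compounds that lower viability of the colon cancer cells in the luminescence readout, with no numeric limit stated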); conditions: CellTiter-Glo luminescence; at 20 µM (top of the series)
[15] = NPC library primary testing for decreased DLD-1 cell viability via CellTiter-Glo (AID 1117346;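 active means compounds that lower survival of DLD-1 colon cancer cells in the luminescence readout, no cutoff given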); conditions: DLD-1 viability, CellTiter-Glo luminescence; at 20 µM (top of the series)
[16] = MELAS cybrid survival, CellTiter-Glo 48 h, stronger effect = higher value
[17] = Rieske KO mouse fibroblast survival, CellTiter-Glo 72 h

Cellular tumor antigen p53 (Homo sapiens), sequence (P04637 whole entry, looked up): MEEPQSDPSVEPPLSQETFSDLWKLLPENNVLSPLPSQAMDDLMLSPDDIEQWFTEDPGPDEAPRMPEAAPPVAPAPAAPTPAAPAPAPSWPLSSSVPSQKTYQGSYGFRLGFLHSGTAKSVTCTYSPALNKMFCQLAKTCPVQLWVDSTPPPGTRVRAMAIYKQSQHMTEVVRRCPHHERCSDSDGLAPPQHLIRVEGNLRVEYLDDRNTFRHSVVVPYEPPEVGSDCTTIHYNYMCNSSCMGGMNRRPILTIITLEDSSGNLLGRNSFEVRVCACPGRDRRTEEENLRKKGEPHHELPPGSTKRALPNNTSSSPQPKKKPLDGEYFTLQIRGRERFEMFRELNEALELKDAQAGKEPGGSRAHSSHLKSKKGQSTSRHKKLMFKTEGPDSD

Q: Which liver cell % of control [1] does the source give for `Nc1c(C(=O)c2cccc(C(O)(CO)CO)c2)cnn1-c1ccc(F)cc1` here?
A: 95.6%

Q: And the parasite % of control [1]?
A: 51.5% (inactive)

Q: What about the percent of negative control (+Dex) [2] of the same compound?
A: 104% (inactive)

Q: And the z-score [2]?
A: 0.905

Q: What about the EGFP object count [3] of the same compound?
A: 3

Q: And the EGFP/DsRed ratio [3]?
A: 0.0614 (inactive)

Q: What about the fraction signal [4] of the same compound?
A: 0.0095 (inactive)

Q: For `CN1CCN(CCc2cccc(C(=O)c3cnn(-c4ccc(F)cc4)c3N)c2)CC1`, which liver cell % of control [1] is on record?
A: 112%

Q: What about the parasite % of control [1] of the same compound?
A: 51.1% (inactive)

Q: And the percent of negative control (+Dex) [2]?
A: 96.5% (inactive)

Q: What about the z-score [2] of the same compound?
A: 1.1

Q: And the EGFP object count [3]?
A: 5

Q: And the EGFP/DsRed ratio [3]?
A: 0.187 (inactive)

Q: What about the fraction signal [4] of the same compound?
A: 0.0015 (inactive)

Q: Which liver cell % of control [1] does the source give for `Cn1cc(C2=C(c3cn(CCCCN)c4ccccc34)C(=O)NC2=O)c2ccccc21` here?
A: 117%

Q: And the parasite % of control [1]?
A: 65.7% (inactive)

Q: What about the percent of negative control (+Dex) [2] of the same compound?
A: 98.5% (inactive)

Q: And the z-score [2]?
A: 0.945

Q: And the EGFP object count [3]?
A: 3.5

Q: And the EGFP/DsRed ratio [3]?
A: 0.117 (inactive)

Q: And the fraction signal [4]?
A: 0.01 (inactive)

Q: Which liver cell % of control [1] does the source give for `O=C1NC(=O)C(c2cccc([N+](=O)[O-])c2)=C1Nc1cc(Cl)c(O)c(Cl)c1` here?
A: 108%

Q: And the parasite % of control [1]?
A: 92.3% (inactive)

Q: What about the percent of negative control (+Dex) [2] of the same compound?
A: 80.5% (inactive)

Q: What about the z-score [2] of the same compound?
A: -0.485

Q: What about the z-score [5] of the same compound?
A: 0.045 (inactive)

Q: What about the z-score [6] of the same compound?
A: 0.634 (inactive)

Q: And the fraction signal [4]?
A: -0.003 (inactive)

Q: And the z-score [7, 16]?
A: -0.803 (inactive)

Q: What about the z-score [7, 17] of the same compound?
A: -0.48

Q: For `O=C1NC(=O)C(c2ccccc2Cl)=C1Nc1cc(Cl)c(O)c(Cl)c1`, which liver cell % of control [1] is on record?
A: 90.9%

Q: What about the parasite % of control [1] of the same compound?
A: 128% (inactive)

Q: And the percent of negative control (+Dex) [2]?
A: 95.5% (inactive)

Q: What about the z-score [2] of the same compound?
A: 0.49

Q: What about the z-score [5] of the same compound?
A: -0.07 (inactive)

Q: What about the z-score [6] of the same compound?
A: 0.319 (inactive)

Q: What about the fraction signal [4] of the same compound?
A: -0.002 (inactive)

Q: And the z-score [7, 16]?
A: -0.0492 (inactive)

Q: What about the z-score [7, 17] of the same compound?
A: -0.159

Q: For `CO/N=C(/C(=O)N[C@@H]1C(=O)N2C(C(=O)OCOC(=O)C(C)(C)C)=C(C)CS[C@H]12)c1csc(N)n1`, which nuclear beta-catenin stimulation ([8]; at 10 µM) is on record?
A: 1% (inactive)

Q: And the nuclear beta-catenin stimulation ([8]; stimulation, at 2 µM)?
A: -2%

Q: And the insulin secretion stimulation [9]?
A: 5.9% (inactive)

Q: What about the viability decrease [10] of the same compound?
A: 7.7% (inactive)

Q: And the tube area decrease [11]?
A: -11.2% (inactive)

Q: What about the GLP1 secretion stimulation [12] of the same compound?
A: -21% (inactive)

Q: What about the inhibition of viability [13] of the same compound?
A: 0.6% (inactive)

Q: And the viability decrease (inhibition) [14]?
A: 15% (inactive)

Q: What about the viability decrease (inhibition) [15] of the same compound?
A: -8.3% (inactive)

Q: Which liver cell % of control [1] does the source give for `C[C@@H](Oc1cc(-n2cnc3ccc(OC4CCN(C)CC4)cc32)sc1C(N)=O)c1ccccc1Cl` here?
A: 70.4%

Q: And the parasite % of control [1]?
A: 183% (inactive)

Q: What about the percent of negative control (+Dex) [2] of the same compound?
A: 73% (inactive)

Q: And the z-score [2]?
A: -2.66

Q: What about the z-score [5] of the same compound?
A: -0.3 (inactive)

Q: And the z-score [6]?
A: -1.72 (inactive)

Q: What about the fraction signal [4] of the same compound?
A: -0.008 (inactive)

Q: And the z-score [7, 16]?
A: -0.022 (inactive)

Q: And the z-score [7, 17]?
A: -0.0227

Q: Which results are given for `CS(=O)(=O)c1ccc(Oc2nccc(-c3c(-c4ccc(F)cc4)ncn3C3CCNCC3)n2)cc1`?
A: liver cell % of control [1]: 78.7%; parasite % of control [1]: 128% (inactive); percent of negative control (+Dex) [2]: 92% (inactive); z-score [2]: 0.015; z-score [5]: -0.505 (inactive); z-score [6]: -0.16 (inactive); fraction signal [4]: -0.008 (inactive); z-score [7, 16]: -0.0537 (inactive); z-score [7, 17]: -0.376

Q: Which liver cell % of control [1] does the source give for `O=C1NC(=O)C(c2ccccc2)=C1Nc1ccccc1` here?
A: 106%

Q: What about the parasite % of control [1] of the same compound?
A: 119% (inactive)

Q: What about the percent of negative control (+Dex) [2] of the same compound?
A: 99.5% (inactive)

Q: And the z-score [2]?
A: 0.395

Q: And the z-score [5]?
A: 0.425 (inactive)

Q: What about the z-score [6] of the same compound?
A: -0.099 (inactive)

Q: And the fraction signal [4]?
A: -0.014 (inactive)

Q: What about the z-score [7, 16] of the same compound?
A: -0.614 (inactive)

Q: What about the z-score [7, 17] of the same compound?
A: -0.425

Q: For `Fc1ccc(-c2ncn(C3CCNCC3)c2-c2ccnc(Oc3ccccc3)n2)cc1`, which liver cell % of control [1] is on record?
A: 73.1%

Q: And the parasite % of control [1]?
A: 120% (inactive)

Q: What about the percent of negative control (+Dex) [2] of the same compound?
A: 102% (inactive)

Q: What about the z-score [2] of the same compound?
A: 0.6

Q: And the z-score [5]?
A: 0.255 (inactive)

Q: What about the z-score [6] of the same compound?
A: 0.32 (inactive)

Q: What about the fraction signal [4] of the same compound?
A: -0.004 (inactive)

Q: And the z-score [7, 16]?
A: -0.224 (inactive)

Q: And the z-score [7, 17]?
A: -0.286
